Results: PubChem BioAssay
Activity calls are given as the source filed them.

System: wheat germ agglutinin (Triticum aestivum), Alexa647-labelled
Test: wheat germ agglutinin binders on compound microarrays, profiling panel, artefact control for SMM control-protein annotation, biochemical, small-molecule microarray, 635/667 nm fluorescence (AID 1140);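 also: score merges 667 nm feature emission with signal to noise over triplicate slides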
Conditions: WGA-A647 binding, 635 nm fluorescence, higher = more signal

Composite z-score, 0.775:
C=C(CCCC)/C(=C/C[C@H](OC(C)=O)c1ccc(OCCO)cc1)c1cc(C(=O)OC)ccc1OC

Composite z-score, 0.768:
COCCOC(=O)N1C(=O)[C@@]2(c3cc(C#CCNC(N)=O)ccc31)[C@H](c1ccc(OCCO)cc1)N1[C@H](c3ccccc3)[C@H](c3ccccc3)OC(=O)[C@H]1[C@@H]2C(=O)NC[C@H](O)c1ccccc1

Composite z-score, 1.14:
CC(=O)N1CC(C(O)C2C=CC3C(=O)NC(=O)C3N2Nc2ccc(Cl)cc2Cl)c2ccccc21 (configuration not stated)
C=C(COC)/C(=C/C[C@H](OC(C)=O)c1cccc(OCCO)c1)c1cnc2ccccc2c1

Composite z-score, -0.858:
C=C[C@@H](C)[C@H](O)c1ccc(OCCO)cc1

Composite z-score, 0.863:
Nc1cc(Br)ccc1C(=O)O

Composite z-score, 0.719:
C=CCNC(=O)[C@H]1[C@@H]2C(=O)O[C@@H](c3ccccc3)[C@@H](c3ccccc3)N2[C@@H](c2ccc(OCCO)cc2)[C@]12C(=O)N(C(=O)OCCOC)c1ccc(C#Cc3ccc(OC)cc3)cc12

Target: Luciferin 4-monooxygenase (Photinus pyralis) (UniProt P08659)
Test: firefly luciferase enzyme inhibitors, primary screen, biochemical, luminescence, purified enzyme, 2006 set (AID 1141);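 also: cell-free assay with purified firefly luciferase at 100 ng per well in PBS; test concentration not given here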
Conditions: SteadyGlo luminescence, 30 min, higher = more signal, called active from +8 up or from −8 down

Chain of Luciferin 4-monooxygenase (Photinus pyralis) (P08659 whole entry, looked up): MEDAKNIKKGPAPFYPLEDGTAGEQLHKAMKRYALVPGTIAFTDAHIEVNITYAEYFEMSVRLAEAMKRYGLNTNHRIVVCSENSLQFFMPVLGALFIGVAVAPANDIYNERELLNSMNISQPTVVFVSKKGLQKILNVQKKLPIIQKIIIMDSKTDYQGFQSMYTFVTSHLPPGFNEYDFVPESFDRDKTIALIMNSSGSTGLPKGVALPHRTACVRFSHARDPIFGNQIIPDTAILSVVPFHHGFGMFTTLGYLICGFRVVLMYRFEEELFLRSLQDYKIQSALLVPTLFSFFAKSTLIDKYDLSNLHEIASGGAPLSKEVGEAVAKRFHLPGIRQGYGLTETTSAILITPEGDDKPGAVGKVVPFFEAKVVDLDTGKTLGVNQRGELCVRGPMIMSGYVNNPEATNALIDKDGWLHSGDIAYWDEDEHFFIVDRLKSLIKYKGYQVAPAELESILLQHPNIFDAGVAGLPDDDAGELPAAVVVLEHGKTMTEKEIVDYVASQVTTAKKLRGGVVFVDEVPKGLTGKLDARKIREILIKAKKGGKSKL

z-score, inactive:
CN1C=C(C(=O)OCCS(C)(=O)=O)C(C(=O)OCCS(C)(=O)=O)=CC(c2ccc(CO)cc2)=CC1c1cccs1 (configuration not stated) -1.63
CS(=O)(=O)CCOC(=O)C1=CC(CCCO)=CC(C2CC2)N(Cc2cccc(OC(F)(F)F)c2)C=C1C(=O)OCCS(C)(=O)=O (configuration not stated) -1.6
CC(C)[C@H]1NC(=O)[C@@]23C(=O)N[C@@H](Cc4ccccc4)C2[C@H](C)[C@@]2(C)O[C@H]2C3/C=C/C/C=C\CNC(=O)[C@H](Cc2ccccc2)NC1=O (some centres not stated) -0.894
Cc1ccc(S[C@]2(C(=O)NCc3ccccc3)CC(=O)N(Cc3cc(C(F)(F)F)cc(C(F)(F)F)c3)[C@@H]2c2ccc(CO)cc2I)cc1 -0.461
CN(C)C(=O)[C@@]1(Cc2ccccc2N=[N+]=[N-])N=C(c2ccc(OCCCO)cc2)O[C@H]1c1ccccc1 -2.17
COCC1=C2[C@@H](CCc3ccccc3)OB(O)C[C@@H]2[C@@H]2C(=O)N(C)C(=O)[C@@H]2C1 -0.171
O=C1C2C=CC(C(O)c3ccco3)N(Nc3ccccc3)C2C(=O)N1c1ccccc1 (configuration not stated) 1.06
NC(=O)[C@H]1[C@@H]2C(=O)O[C@@H](c3ccccc3)[C@@H](c3ccccc3)N2[C@@H](c2ccc(O)cc2)[C@]12C(=O)Nc1ccc(C#CC3=CCCCC3)cc12 -0.784
C=C(/C(=C/C[C@@H](OC(=O)c1ccncc1)c1cccc(OCCO)c1)c1cnc2ccccc2c1)C(C)C -1.47
CC(C)[C@H]1NC(=O)[C@@]23C(=O)N[C@@H](Cc4ccccc4)C2[C@H](C)[C@@]2(C)O[C@H]2C3/C=C/CCC/C=C/CNC(=O)[C@H](Cc2ccccc2)NC1=O (some centres not stated) -0.388
C=C(COC)/C(=C/C[C@@H](OC(C)=O)c1ccc(CO)o1)c1cc(C(=O)OC)ccc1OC -1.53
C=CCC(OC(C)=O)[C@@H]1[C@@H](N(Cc2cccc3ccccc23)C(=O)Cc2ccc(F)cc2)c2cc(OCCCO)ccc2N1C(=O)c1ccc(-c2ccccc2)cc1 (some centres not stated) -0.403
CC(=O)NCCCC[C@@H]1NC(=O)[C@H]2C[C@@H](C(=O)NCCCCCNC(=O)CS)[C@@H](c3cccc(OCCO)c3)N2C1=O -1.36
COCCOC(=O)N1C(=O)[C@@]2(c3cc(C#CCC(C(=O)OC)C(=O)OC)ccc31)[C@H](c1ccc(O)cc1)N1[C@H](c3ccccc3)[C@H](c3ccccc3)OC(=O)[C@H]1[C@@H]2C(=O)NC[C@H](O)c1ccccc1 1.04
Cc1ccccc1C(O)C1C=CC2C(=O)N(c3ccccc3)C(=O)C2N1Nc1ccc([N+](=O)[O-])cc1 (configuration not stated) 1.18
Cc1cccc([C@H]2C[C@H]3C(Br)=C[C@@H]2C(=O)[C@]32CO2)c1 -0.425
CCOC(=O)C=Cc1ccccc1O -0.532
CCOC(=O)C1=CCC(c2ccccc2)N(S(=O)(=O)c2ccc([N+](=O)[O-])cc2)C1 (configuration not stated) 0.864
C=C(CCCC)C(=O)CC[C@@H](OC(=O)c1cccnc1)c1ccc(OCCO)cc1 -3.15
CC(C)C[C@@H]1NC(=O)CNC(=O)[C@@]23C(=O)N[C@@H](Cc4ccccc4)C2[C@H](C)[C@@]2(C)O[C@H]2C3/C=C/C/C=C\CNC1=O (some centres not stated) -0.14
